In PubChem BioAssay AID1566 (Sanford-Burnham Center for Chemical Genomics, 2009):
“And” between values parts separate entries of the source, which are not always exact repeats. Equal values may be shown once. Among all 290,000 compounds or so, about 1,800 (0.62%) were called active. Many of the other results were omitted from the sample, so actives are more common in it than they were. A number with no mark means an inactive call. No stated cut-off is given here; in the data, active means inhibition above about 50%; inactive means the rest.

Assay: NOD2 signaling inhibitors, cell-based, luminescence, uHTS, HEK293 (AID 1566)
Details: HEK293 NOD2/NF-kB luciferase reporter, at 4 µM, active compounds read high

Compound | inhibition
CN(C)CCNC(=S)NC1CCCCC1 | 8.6%
O=C(N/N=C/c1cccc(O)c1)C(=O)N1CCCCCC1 | 8.2%
COc1ccccc1NS(=O)(=O)c1cc(NC(=O)c2cc3ccccc3oc2=O)ccc1C | -25.3%
O=C(CN(Cc1cccs1)C(=O)CNS(=O)(=O)c1ccccc1)NC1CCCC1 | 9.3%
O=C(CCS(=O)(=O)c1ccccc1)NC1CCCCC1 | -43.9%
CC1Cc2ccccc2N1S(=O)(=O)c1cccc(C(=O)OCC(=O)NC2CCS(=O)(=O)C2)c1 (stereo not given) | -8.8%
COc1ccc(-c2nsc3c(N4CCCCC4C)ncnc23)cc1 (stereo not given) | 86% (active)
S=C(NCc1ccncc1)Nc1ccccc1 | 16.2%
Cc1ccc(-c2noc(C3CCCN(C(=O)c4ccc(Cl)cc4)C3)n2)o1 (stereo not given) | -1.8%
Cc1sc(NC(=O)CCC(=O)O)c(C(N)=O)c1-c1ccccc1 | -3.9%
O=C(CCNC(=O)c1ccco1)Nc1ccccc1N1CCOCC1 | -4.7%
COC(=O)Cc1[nH]n(-c2nc3ccccc3s2)c(=O)c1C(C)=O | -18.8%
Oc1ccc(-c2nc3ccccc3s2)cc1 | -198%
CCOC(=O)c1c(NC(=O)CSc2n[nH]c(-c3ccco3)n2)sc(C)c1C | 11.6%
O=C1CCCN2N=C(SCC(=O)Nc3cccc(Cl)c3)SC2=N1 | 43.7%
NC(=O)CSc1nnc(-c2ccccc2Br)n1-c1cccc(C(F)(F)F)c1 | 5.9%
CCn1cc(S(=O)(=O)Nc2cc(C(=O)OC)ccc2C)cn1 | 8.3%
COc1ccc(OC(=O)Nc2ccccc2)cc1 | -3.6%
C=CCN=C1NN=C(c2cc(C)n(CCOC)c2C)CS1 | 65.1% (active)
O=C(CSc1nnc(CNC(=O)c2ccco2)o1)Nc1ccc(OC(F)(F)F)cc1 | 9.8%
COc1ccc(N2CC(C(=O)N3CCN(c4ccccc4OC)CC3)CC2=O)cc1 (stereo not given) | 12.7%
O=C(O)c1ccccc1C(=O)c1ccc(Oc2ccccc2)cc1 | -0.9%
C/C(CC(=O)Nc1ccc(Cl)c(Cl)c1)=N\NC(N)=S | -15.1%
O=C(NC1=C(Nc2ccc(Cl)cc2)C(=O)c2ccccc2C1=O)c1ccccc1 | 24.3%

Compound | inhibition
CC(C)(C)c1ccc(C(=O)Nc2ccc(CC(=O)O)cc2)o1 | 71.6% (active)
COc1ccc(NC(=O)CCn2c(=O)c3cccn3c3ccccc32)c(OC)c1 | 38.3%
CSc1nc(Oc2ccc3ccccc3c2)c2ccccc2n1 | -0.5%
CNC(=O)NNC(=O)c1csc(-c2ccc(C(F)(F)F)cc2Cl)n1 | 14.2%
O=C(CN1CCc2ccccc2C1)Nc1cc(S(=O)(=O)N2CCOCC2)ccc1N1CCOCC1 | -2.4%
Cc1ccc(SCC2(O)CCN(S(=O)(=O)c3ccc(Cl)cc3)CC2)cc1 | 17.7%
COc1ccc(NC(C)=O)cc1NC(=O)c1ccc2ccccc2c1 | -14.6%
O=C(NCCn1ccc2ccccc21)c1ccc(S(=O)(=O)N2CCCCC2)cc1 | -4.3%
CCc1n(CC(O)COCC2CC=CCC2)c2ccccc2[n+]1C (stereo not given) | 55.3% (active)
COCCCNC(=O)C1CC(=O)OC1c1ccc(OC)c(OC)c1 (stereo not given) | -13%
Cc1nnc(SCC(=O)Nc2ccc([N+](=O)[O-])cc2)n1CC1CCCO1 (stereo not given) | 2.5%
CSc1nc(N)c2c(C)c(C)sc2n1 | -1.2%
CCn1c(C)c(C(C)=O)c(N2CCN(c3ccc(OC)cc3)CC2)nc1=S | 12.6%
O=C(CSc1nncc(=O)[nH]1)Nc1cccc([N+](=O)[O-])c1 | 67.8% (active)
Cc1noc(C)c1COC(=O)COc1cccc2c1OC(C)(C)C2 | 6.1%
Cc1ccc(Cn2c(=O)c3ccccc3n3c(SCC(=O)N4CCCCC4C)nnc23)cc1 (stereo not given) | 8.3%
COc1ccc(CC(=O)Nc2nc(-c3ccc(F)c(F)c3)cs2)cc1 | 15.8%
COc1cc(OC)c(OC)cc1/C=C1\CCC(C2CCCC2)C1=O (stereo not given) | 27%
Oc1ccc2ccccc2c1N=Nc1nccs1 | 91.9% (active)
Cc1ccc(/C=N/NC(=O)CSc2nc3ccccc3c(=O)n2-c2ccccc2C)s1 | -0.2%
O=C(O)c1cc(N/N=C/c2ccc3c(c2)OCO3)ccc1Cl | -118%
CCOc1ccc(N=C2SC(C(=O)Nc3ccccc3C#N)C(N)=C2C(=O)Nc2ccc(Cl)cc2)cc1 (stereo not given) | 13.4%
CCOc1ccc(N(C)c2ccc(/C=C3/SC(=S)NC3=O)cc2)cc1 | -2.9%
N#C/C(=C(/O)COC(=O)c1ccccc1O)c1nc2ccccc2s1 | 52.7% (active)

Compound | inhibition
COc1cc(CC(=O)Nc2ccc3c(c2)CCC3)cc(OC)c1OC | 24.2%
CCc1nnc(NC(=O)COc2ccccc2[N+](=O)[O-])s1 | -7.9%
O=C(NC1CCCCC1)C(c1ccc(F)cc1)N(Cc1cccs1)C(=O)CN1C(=O)c2ccccc2S1(=O)=O (stereo not given) | 13.4%
C=CCc1cccc2cc(C(=O)Nc3ccccc3C(=O)O)c(=O)oc12 | 62.4% (active)
Cc1cc2ncn(C3CC(=O)N(C)C3=O)c2cc1C (stereo not given) | 10.1%
Cc1cc(OCC(=O)NCCCn2ccnc2)c2c(C)c(C)c(=O)oc2c1 | -3.4%
CN(C)S(=O)(=O)c1ccc(C(=O)Nc2cc3c(cc2C(=O)O)OCCCO3)cc1 | 4%
COc1ccc(N(Cc2cc3cc(OC)ccc3[nH]c2=O)C(=O)c2cccnc2)cc1 | 29.5%
COCCN1CN=C(NS(=O)(=O)c2ccc(C)cc2)NC1 | 6.3%
CCCCNC1=CC(=O)C(=O)c2ccccc21 | -26.1%
CC1Cc2ccccc2N1c1ncnc(N)c1[N+](=O)[O-] (stereo not given) | 82.8% (active)
Cc1c(C#N)sc2nc(-c3ccccc3)nc(N3CCCC3)c12 | -1.5%
CCOc1ccccc1NC(=O)CNC(=O)CNC(=O)Cc1ccccc1 | -3.4%
O=S(=O)(Nc1cc(Sc2cccc3cccnc23)c(O)c2ccccc12)c1ccccc1 | 95.9% (active)
O=C(Nc1ccc(Cl)cc1)c1cc(Br)ccc1OCC(=O)N1CCOCC1 | 40%
COc1ccc(CCNc2oc(COc3ccccc3F)nc2C#N)cc1OC | 9.2%
Cc1nc(N2CCN(S(=O)(=O)c3ccc(Br)cc3)CC2)c2c(C)c(C)sc2n1 | 45%
COc1ccc(-c2nnc(SCC(=O)NC3CCCCC3)o2)cc1 | 6%
Cc1nc2scc(C)n2c(=O)c1S(=O)(=O)Nc1ccc(N2CCOCC2)c(Cl)c1 | 51.2% (active)
O=C(O)c1cccc(NC(=S)N/N=C/c2ccccc2OCc2ccc(Br)cc2)c1 | 0.3%
CC(=O)Nc1cccc2c1C(=O)N(c1cccc(OC(C)=O)c1)C2=O | 17.8%
C/C(=C\C#N)n1nc(C)cc1N | 16.8%
O=C(N/N=C/c1ccco1)c1ccc(NC(=O)c2ccccc2Cl)cc1 | -2.4%
CN1CCc2nc(NC(=O)COc3ccc4ccccc4c3)sc2C1 | -39.7%

Compound | inhibition
CCn1c(SCC(=O)N2CCN(c3ccccc3)CC2)nnc1-c1c[nH]c2ccccc12 | 6.3%
COc1ccc(COC(=O)C2=C(C)NC(=O)NC2c2ccc(F)cc2)cc1 (stereo not given) | 50.5% (active)
O=C(/C=C/c1cn(-c2ccccc2)nc1-c1cccnc1)N1CCCCC1 | 10%
O=C(CC(Nc1ccc(Cl)cc1)C(=O)O)c1ccccc1 (stereo not given) | 20.4%
Cc1ccc2[nH]c(=O)c3cc(C(=O)N(C)C4CCCCC4)sc3c2c1 | 56.8% (active)
c1ccc2nc(-c3ccc(N4CCOCC4)cc3)ccc2c1 | -59.7%
O=C(Cc1ccc([N+](=O)[O-])cc1)N/N=C/c1ccc([N+](=O)[O-])o1 | 33.1%
c1ccc(-c2nc(-c3ccccn3)no2)cc1 | 20.1%
CCN(CC)c1ccc(/C=N/NC(=O)CNC(=O)C2COc3ccccc3O2)c(O)c1 (stereo not given) | 69.1% (active)
COc1ccc(-c2nc3ccccc3n2Cc2ccccc2)cc1 | -2.8%
Cc1cc(OCC(=O)NCCc2ccc(S(N)(=O)=O)cc2)c2c(C)c(C)c(=O)oc2c1 | 8.3%
COc1ccc(N(C)C(=O)c2cnc(N3CCN(c4ncccn4)CC3)c3ccccc23)cc1 | 14.7%
N/C(=N\OC(=O)c1cccc(Cl)c1)c1ccccn1 | -99.8%
OCCN(CCO)CC(O)COc1ccc(Br)cc1 (stereo not given) | 19% and 15.4%
CCCc1n(CC(O)COCC2CC=CCC2)c2ccccc2[n+]1C (stereo not given) | 5.7%
CCCS(=O)(=O)c1nc(S(=O)(=O)c2ccc(C)cc2)c(N2CCN(CC)CC2)s1 | -12.7%
COc1ccccc1/C=C/C(=O)c1ccccc1 | -52.6%
NS(=O)(=O)c1ccc(CCNC(=O)c2cc(-c3ccc(Br)cc3)nc3ccccc23)cc1 | -18.4%
Cc1nn(-c2ccc(C(=O)O)cc2)c(C)c1Cl | 11.5%
Cc1ncc(CO)c(CNc2ccc(-c3nc4ccccc4[nH]3)cc2)c1O | -99.7%
Cc1nn(-c2cc(N3CCCCC3)ccc2[N+](=O)[O-])c(=O)c2ccccc12 | -6.2%
O=C(N/N=C/c1ccc2c(c1)OCO2)c1ccc2c(c1)OCO2 | -137%
O=C(CSc1nc2ccccc2s1)N/N=C/c1ccccc1C(=O)O | 56.5% (active)
